In PubChem BioAssay (NCATS):
Results filed as inconclusive are left out. Activity calls are given as the source filed them. The call rests on the fitted dose curve; in most records, active means well fitted curve in the direction sought with a large enough effect; inconclusive means small, poorly fitted or top-dose-only effect, or another doubt; inactive means no such curve, though single readings can be large; an effect the other way counts as inactive or inconclusive.

Experiments:
[1] = biological target: Calcium and integrin-binding protein 1 (Homo sapiens) (UniProt Q99828); assay: Primary qHTS for Identification of Calcium Integrin Binding Protein 1 (CIB1) Competitor (AID 1508620);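 further: GST tagged CIB1 binding a fluorescein labelled alphaIIb integrin peptide tracer; top concentration of the series differs between compounds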
Calcium and integrin-binding protein 1 (Homo sapiens), sequence (Q99828 whole entry, looked up): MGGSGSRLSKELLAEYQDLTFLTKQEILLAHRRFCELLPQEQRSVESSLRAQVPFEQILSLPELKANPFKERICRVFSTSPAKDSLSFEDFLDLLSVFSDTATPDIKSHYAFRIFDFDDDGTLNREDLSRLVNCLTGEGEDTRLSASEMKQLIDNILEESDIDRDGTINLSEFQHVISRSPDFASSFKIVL
Procedure, shortened: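 Fluorescence polarization competition: GST-tagged CIB1 (1 uM final) preincubated with compound 15 min at room temperature, then FITC-labelled alphaIIb peptide (100 nM final) added. After 15 min at room temperature, polarization read at Ex 480/Em 540.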

[2] = Primary qHTS for inhibitors of nuclear receptor binding SET domain protein 2 (NSD2) in an isogenic RCH-ACV NSD2 p.E1099K mutant (9B) (AID 1645876); further: nearly all actives have a fitted effect of over 70% in size
[3] = Primary qHTS for inhibitors of nuclear receptor binding SET domain protein 2 (NSD2) in an RCH-ACV wild type WT cells (2C) (AID 1645877); further: nearly all actives have a fitted effect of over 70% in size
On the % scale 0 is the no-effect control and ±100 the full control effect.

C=C1[C@H]2CCC3[C@]4(C)CCC[C@@](C)(C(=O)O)C4CC[C@]3(C2)[C@H]1OC(C)=O (stereo partly specified)
inactive: Potency [1] | Potency [2] | Potency [3]

COC(=O)[C@]1(Cc2ccc(O)c(CC=C(C)C)c2)OC(=O)C(O)=C1c1ccc(O)cc1
inactive: Potency [1] | Potency [2] | Potency [3]

COc1ccc(C(=O)OC2C3C=COC(OC4OC(CO)C(O)C(O)C4O)C3C3(CO)OC23)cc1OC (stereo unspecified)
inactive: Potency [1] | Potency [2] | Potency [3]

C[C@@H]1CCC2C(C)(C)[C@H](O)[C@H](O)C[C@]2(C)[C@@]12Cc1c(O)cc3c(c1O2)CN(CCCC(=O)O)C3=O (stereo partly specified)
inactive: Potency [1] | Potency [2] | Potency [3]

O=C(/C=C/c1ccc(O)cc1)OC[C@H]1O[C@H](O[C@@]2(CO)O[C@@H](CO)[C@H](O)[C@H]2O)[C@H](O)[C@@H](O)[C@@H]1O
inactive: Potency [1] | Potency [2] | Potency [3]

C=C(COC(=O)CC(C)C)C1Cc2cc(C(C)=O)ccc2O1 (stereo unspecified)
inactive: Potency [1] | Potency [2] | Potency [3]

CC(C)=CC[C@H]1O[C@]2(O)C([C@H]3CCC4[C@@]5(C)CC[C@H](O[C@@H]6O[C@H](CO)[C@H](O)[C@H](O[C@@H]7O[C@H](CO)[C@@H](O)[C@H](O)[C@H]7O)[C@H]6O[C@@H]6O[C@@H](C)[C@H](O)[C@@H](O)[C@H]6O)C(C)(C)C5CC[C@@]4(C)[C@]3(C)[C@H]2O)[C@@]1(C)O (stereo partly specified)
inactive: Potency [1] | activity change, negative = viability loss [2] -8.31% [at 9.23 µM] | activity change, negative = cell killing [3] -7.27% [at 9.23 µM]

C[C@@H]1O[C@@H](O[C@H]2[C@@H]3C=CO[C@@H](O[C@@H]4O[C@H](CO)[C@@H](O)[C@H](O)[C@H]4O)[C@@H]3[C@@]3(CO)O[C@@H]23)[C@H](O)[C@H](OC(=O)/C=C/c2ccc(O)c(O)c2)[C@H]1O
inactive: Potency [1] | Potency [2] | Potency [3]

COc1ccc(/C=C/C(=O)O[C@@H]2[C@@H](OC(C)=O)[C@@H](OC(C)=O)[C@H](O[C@H]3[C@@H]4C=CO[C@@H](O[C@@H]5O[C@H](CO)[C@@H](O)[C@H](O)[C@H]5O)[C@@H]4[C@@]4(CO)O[C@@H]34)O[C@H]2C)cc1
inactive: Potency [1] | Potency [2] | Potency [3]

OCC1OC(Oc2cc(O)cc(/C=C/c3ccc(OC4OC(CO)C(O)C(O)C4O)cc3O)c2)C(O)C(O)C1O (stereo unspecified)
inactive: Potency [1] | Potency [2] | Potency [3]

OC[C@@]1(O)CO[C@@H](OC[C@H]2O[C@@H](Oc3ccccc3)[C@H](O)[C@@H](O)[C@@H]2O)[C@@H]1O
inactive: Potency [1] | Potency [2] | Potency [3]

CCC1OC(=O)C(C)CC(C)C(=O)/C(C)=C/C(C)C(=O)/C=C/C1(C)O (stereo unspecified)
inactive: Potency [1] | Potency [2] | Potency [3]

O=C(O)CC/C=C\C[C@H]1CO[C@@H](c2ccccc2Cl)O[C@H]1c1ccccc1O
inactive: Potency [1] | Potency [2] | Potency [3]

COc1cc(/C=C/C(=O)O[C@H]2[C@H](O)[C@@H](CO)O[C@@]2(CO)O[C@H]2O[C@H](CO)[C@@H](O)[C@H](O)[C@H]2O)cc(OC)c1O
inactive: Potency [1] | Potency [2] | Potency [3]

C=CC(C)(O)CC/C=C(\C)C(=O)O[C@@H]1[C@@H](O)[C@H](OC(C)(C=C)CC/C=C(\C)C(=O)O)O[C@H](CO)[C@H]1OC(=O)/C(C)=C/CCC(C)(O)C=C (stereo partly specified)
inactive: Potency [1] | Potency [2] | Potency [3]

O=C(/C=C/c1ccc(O)cc1)OC[C@H]1O[C@@H](O/C(=C\c2ccccc2)C(=O)O)[C@H](O)[C@@H](O)[C@@H]1O
inactive: Potency [1] | Potency [2] | Potency [3]

CC1=C[C@H](O)[C@H]2C(C)(C)CCC[C@]2(C)[C@@]1(O)CO
inactive: Potency [1] | Potency [2] | Potency [3]

COc1ccc(C2(O)c3ccccc3NC(=O)C2OC)cc1 (stereo unspecified)
inactive: Potency [1] | Potency [2] | Potency [3]

C=C1CCC2C(C)(C)CC(O)CC2(C)C1CCC(C)CC(=O)O (stereo unspecified)
inactive: Potency [1] | Potency [2] | Potency [3]

C[C@@H]1CC2OC(=O)C3=C2C(CCC3O)[C@@]12C[C@@H](c1ccoc1)OC2=O (stereo partly specified)
inactive: Potency [1] | Potency [2] | Potency [3]

COc1cc(C)c(C(=O)NC2C(C)OC(OC3CCC(C)C4C3C=C(C)C3/C(C)=C\CC/C(C)=C/C5(C)C=C(C(=O)O)C(C)CC56OC(=O)/C(=C(\O)C34C)C6=O)C(O)C2(C)O)c(O)c1 (stereo unspecified)
inactive: Potency [1] | activity change, negative = viability loss [2] 4.33% [at 9.23 µM] | outcome [3] inactive [at 9.23 µM]

COc1cc(/C=C/C(=O)O[C@@H]2C[C@](O)(C(=O)O)C[C@@H](O)[C@H]2O)ccc1O
inactive: Potency [1] | Potency [2] | Potency [3]

COC(=O)C1=CO[C@@H](O[C@@H]2O[C@H](CO)[C@@H](O)[C@H](O)[C@H]2O)[C@@H]2[C@@H](C)[C@@H](OC(=O)/C=C/c3ccccc3)[C@@H](O)[C@H]12
inactive: Potency [1] | Potency [2] | Potency [3]

CC1(C)CC[C@]2(C(=O)O)CC[C@]3(C)C(=CCC4[C@@]5(C)C[C@@H](O)[C@H](O)[C@@](C)(CO)C5CC[C@]43C)C2C1 (stereo partly specified)
inactive: Potency [1] | Potency [2] | Potency [3]

C=C1CCC2(C(=O)OC3OC(CO)C(O)C(O)C3O)CCC3(C)C(=CCC4C5(C)CCC(OC6OC(CO)C(OC7OC(C)C(O)C(O)C7O)C(OC7OCC(O)C(O)C7O)C6O)C(C)(C)C5CCC43C)C2C1 (stereo unspecified)
inactive: Potency [1] | outcome [2] inactive [at 9.23 µM] | activity change, negative = cell killing [3] -3.7% [at 9.23 µM]

COc1cc2c(c(OC)c1O)C(c1ccc(O)cc1)C1C(=O)OC3C(COC(=O)C1=C2)OC(CO)(OC1OC(COC(=O)/C=C/c2ccc(OC4OC(C)C(O)C(O)C4O)cc2)C(O)C(O)C1O)C3O (stereo unspecified)
inactive: Potency [1] | activity change, negative = viability loss [2] -11.1% [at 9.23 µM] | activity change, negative = cell killing [3] -15.9% [at 9.23 µM]

C=C(C(=O)O)C1CC(O)C2(C)CCCC(C)(O)C2C1 (stereo unspecified)
inactive: Potency [1] | Potency [2] | Potency [3]

C[C@]12CC[C@@H]3c4ccc(O)cc4CC[C@H]3[C@@H]1C[C@@H](O[C@@H]1O[C@H](C(=O)O)[C@@H](O)[C@H](O)[C@H]1O)[C@@H]2O
inactive: Potency [1] | Potency [2] | Potency [3]

CC1=C2C[C@@]3(C)[C@@H](CCC[C@@H]3C)C[C@@]2(O)OC1=O
inactive: Potency [1] | Potency [2] | Potency [3]

C[C@@H]1O[C@@H](O[C@H]2[C@@H]3C=CO[C@@H](O[C@@H]4O[C@H](CO)[C@@H](O)[C@H](O)[C@H]4O)[C@@H]3[C@@]3(CO)O[C@@H]23)[C@H](O)[C@H](O)[C@H]1OC(=O)/C=C/c1ccc(O)cc1
inactive: Potency [1] | Potency [2] | Potency [3]

CC1=CCC[C@@H]2[C@@](C)(CCc3ccoc3)[C@H](C(=O)O)CC[C@@]12C
inactive: Potency [1] | Potency [2] | Potency [3]

COC(=O)C1=CO[C@@H](O[C@@H]2O[C@H](CO)[C@@H](O)[C@H](O)[C@H]2O)[C@@H]2C(C)CC(=O)[C@]12O (stereo partly specified)
inactive: Potency [1] | Potency [2] | Potency [3]

COC(=O)C(Cc1ccccc1)NC(=O)c1ccccc1 (stereo unspecified)
inactive: Potency [1] | Potency [2] | Potency [3]

C[C@@H]1O[C@@H](O[C@H]2[C@H](O[C@H]3[C@H](O[C@H]4CC[C@@]5(C)C(CC[C@]6(C)C5CC=C5[C@@H]7CC(C)(C)C[C@@H](O)[C@]7(C)CC[C@]56C)[C@@]4(C)CO)O[C@H](C(=O)O)[C@@H](O)[C@@H]3O)O[C@H](C(=O)O)[C@H](O)[C@@H]2O)[C@H](O)[C@H](O)[C@H]1O (stereo partly specified)
inactive: Potency [1] | activity change, negative = viability loss [2] 4.66% [at 9.23 µM] | activity change, negative = cell killing [3] 2.89% [at 9.23 µM]

CC(=O)O[C@@H]1[C@H](O[C@@H]2O[C@H](CO)[C@@H](O)[C@H](O)[C@H]2O)[C@@H](O[C@@H]2O[C@@H](C)[C@H](O)[C@@H](O[C@@H]3O[C@H](CO)[C@@H](O)[C@H](O)[C@H]3O)[C@H]2O)[C@H](OC(=O)[C@]23CCC(C)(C)C[C@H]2C2=CCC4[C@@]5(C)C[C@H](O)[C@H](O[C@@H]6O[C@H](C(=O)O)[C@@H](O)[C@H](O)[C@H]6O)[C@@](C)(C(=O)O)C5CC[C@@]4(C)[C@]2(C)CC3)O[C@@H]1C (stereo partly specified)
inactive: activity change, negative = inhibition [1] -1.12% [at 12.4 µM] | activity change, negative = viability loss [2] -4.25% [at 9.23 µM] | activity change, negative = cell killing [3] -3.72% [at 9.23 µM]

CC1=C(CCC(C)O[C@@H]2O[C@H](CO)[C@@H](O)[C@H](O)[C@H]2O)C(C)(C)CC(O)C1 (stereo partly specified)
inactive: Potency [1] | Potency [2] | Potency [3]

CC(C)(O)c1ccc2c(c1)C(=O)C[C@H]1[C@](C)(C(=O)O)CCC[C@]21C
inactive: Potency [1] | Potency [2] | Potency [3]

C=C(C(=O)O)[C@@H]1CC[C@@]2(C)CCC[C@@](C)(O)[C@@H]2C1
inactive: Potency [1] | Potency [2] | Potency [3]

C/C=C/C(=O)OC1/C=C/C(O)C(OC(C)=O)CCC(=O)OC1C (stereo unspecified)
inactive: Potency [1] | Potency [2] | Potency [3]

COc1ccc(C2(O)c3c(ccc4c3OC(C)(CCC=C(C)C)C=C4)NC(=O)C2OC)cc1 (stereo unspecified)
inactive: Potency [1] | Potency [2] | Potency [3]

C/C=C(/C)C(=O)OC1C2OC2C2(CO2)C2C3OC(=O)C(C)C3CCC12C (stereo unspecified)
inactive: Potency [1] | Potency [2] | Potency [3]

COc1cncc(C#Cc2ccccn2)c1
inactive: Potency [1] | Potency [2] | Potency [3]

COc1ccc(C(=O)CC(=O)O)c2c1C=CC(C)(C)O2
inactive: Potency [1] | Potency [2] | Potency [3]

OC[C@H]1O[C@@H](OC[C@H]2O[C@@H](OCc3ccccc3)[C@H](O)[C@@H](O)[C@@H]2O)[C@H](O)[C@@H](O)[C@@H]1O
inactive: Potency [1] | Potency [2] | Potency [3]

NC(=O)C(O[C@@H]1O[C@H](CO[C@@H]2O[C@H](CO)[C@@H](O)[C@H](O)[C@H]2O)[C@@H](O)[C@H](O)[C@H]1O)c1ccccc1 (stereo partly specified)
inactive: Potency [1] | Potency [2] | Potency [3]

O=C(Nc1ccn(Cc2c(F)cccc2C(F)(F)F)n1)c1c(F)cccc1F
inactive: Potency [1] | activity change, negative = viability loss [2] -7.96% [at 9.23 µM] | activity change, negative = cell killing [3] -25.3% [at 9.23 µM]

C/C=C1\[C@H](O[C@@H]2O[C@H](CO)[C@@H](O)[C@H](O)[C@H]2O)OC=C(C(=O)O)[C@H]1CC(=O)OCCc1ccc(O)cc1
inactive: Potency [1] | Potency [2] | Potency [3]
